# CYP2C9 act – human CYP2C9 activators, primary screen, biochemical, luminescence | Cytochrome P450 2C9 (Homo sapiens), P11712 | recombinant CYP2C9, luciferin-H conversion; active compounds read high; factor 1 = untreated enzyme, 0 = blocked | activation factor at 5 µM | actives 1.4% (n = 96,000) | AID 1024, 2008;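 active = activation factor of 2 or more for CYP2C9 at a 5 µM dose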;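 also: 0 = sulfaphenazole-blocked wells and 1 = vehicle-only wells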
# Target sequence (P11712 whole entry, looked up): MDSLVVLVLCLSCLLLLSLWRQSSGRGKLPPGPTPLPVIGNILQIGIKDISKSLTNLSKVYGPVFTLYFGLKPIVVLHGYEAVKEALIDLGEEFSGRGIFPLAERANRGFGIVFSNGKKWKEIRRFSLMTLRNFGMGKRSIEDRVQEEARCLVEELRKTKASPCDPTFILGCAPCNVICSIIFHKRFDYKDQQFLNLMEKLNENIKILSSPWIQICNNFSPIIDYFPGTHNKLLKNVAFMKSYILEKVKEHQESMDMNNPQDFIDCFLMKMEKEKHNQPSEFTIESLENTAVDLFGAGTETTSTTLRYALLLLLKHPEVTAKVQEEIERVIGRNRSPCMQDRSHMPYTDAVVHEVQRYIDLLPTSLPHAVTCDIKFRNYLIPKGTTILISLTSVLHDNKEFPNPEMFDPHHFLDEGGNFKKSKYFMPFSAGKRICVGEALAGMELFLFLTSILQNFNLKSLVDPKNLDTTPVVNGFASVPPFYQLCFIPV
# E-sel TNF inh – E-selectin induction blockers in HUVEC – imaging, immunofluorescence, high content, primary screen; AID 1246, 2008; HUVEC TNFa-induced E-selectin immunofluorescence; inhibition, % at 2 µM; actives 0.71% (n = 120,000);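 active = inhibition above the batch mean plus 3 SD, and confirmed as a hit on visual image review, cut at about 43% in these data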;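 also: 0% = TNF-stimulated DMSO wells and 100% = unstimulated control wells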
# CYP2C19 activ – human CYP2C19 activators, primary screen, biochemical, luminescence | 96,000 tested, under 10 active | Cytochrome P450 2C19 (Homo sapiens), P33261 | recombinant CYP2C19, luciferin-H EGE luminescence; active compounds read high; 0 = fully inhibited enzyme, 1 = untreated enzyme | activation factor at 5 µM;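 active = activation factor of at least 2 at 5 µM in the primary screen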;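 also: 0 = wells with 2.5 mM tranylcypromine and 1 = vehicle-only wells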
# F-actin modifier – modifiers of F-actin cytoskeleton organization, primary screen, imaging, HUVEC, phalloidin staining, high-content imaging. HUVEC TNFa F-actin phalloidin imaging. inhibition, % at 2 µM. actives 0.18% (n = 91,000). AID 836, 2007;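 active = inhibition above the batch mean plus 3 SD and confirmed as a hit by visual image inspection, cut at about 30% in these data, passing the limit was not always enough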
# CYP2C9 inh – blockers of cytochrome P450 2C9 activity – biochemical, luminescence, ADME assay, primary screen; P11712; CYP2C9 Supersomes, luciferin-H conversion; inhibition, % at 5 µM; actives 20% (n = 96,000); AID 777, 2007;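 active = blocking of liver enzyme CYP2C9 beyond about 50% at 5 µM, limit read from the data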
# CYP2C19 inh – blockers of cytochrome P450 2C19 activity – biochemical, luminescence, ADME assay, primary screen; CYP2C19 Supersomes, luciferin-H EGE luminescence, 30 min; inhibition, % at 5 µM; actives 21% (n = 96,000);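 active = CYP2C19 inhibition above a set limit at 5 µM in the primary screen, cut at about 50% in these data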;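 also: plate controls were negative control wells for no effect and 2.5 mM tranylcypromine positive control for full effect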
# Starred values were filed as active, the others as inactive; · = no result shown. Only some compounds are listed: those with a hit (about 22% of all), similar ones and a draw of the others.
SMILES,CYP2C9 act,E-sel TNF inh,CYP2C19 activ,F-actin modifier,CYP2C9 inh,CYP2C19 inh
Cc1cc(NC(=O)Cn2c(=O)n(Cc3ccccc3)c(=O)c3ccccc32)no1,0.8,9,0.8,0,18,23
O=C(NCC(=O)N(Cc1cccs1)C(C(=O)NC1CCCCC1)c1ccco1)c1ccco1 (stereo not drawn),·,31,·,-7,·,·
CCCc1[nH]nc2c1C(/C(C)=C/c1ccccc1)C(C#N)=C(N)O2 (stereo not drawn),0.7,-6,0.8,-1,29,22
Cc1nn2c(CN(C(=O)c3ccco3)c3ccccc3)nnc2c2ccccc12,·,-14,·,-16,·,·
COc1ccc(NC(=O)c2cncc(Br)c2)c(S(=O)(=O)N2CCOCC2)c1,0.7,3,0.4,22,28,55*
CCOC(=O)c1sc2nc(NC(=O)C3CC3)sc2c1C,0.7,14,0.5,-9,30,53*
COC(=O)C1Sc2[nH]c(=O)sc2C(c2ccc(Cl)cc2)C1C(=O)OC (stereo not drawn),0.1,-6,0.3,-18,93*,75*
COc1ccc(N2CCN(C(=O)CCCOc3cc(=O)n(C)c4ccccc34)CC2)cc1,0.1,32,0.1,5,88*,88*
CCCc1nc(S(=O)(=O)Cc2ccc(Cl)cc2Cl)n[nH]1,1.5,-3,0.3,7,-46,73*
Cc1cccc2cc(C#N)c(NCCNS(=O)(=O)c3ccc4c(c3)OCCO4)nc12,0.4,-16,0.5,5,57*,53*
Cc1ccc(SC/C(O)=C(\C#N)c2nc3ccccc3s2)cc1,0,-55,0.5,-2,100*,54*
Clc1ccc(OCCCCSc2ncccn2)cc1,0.8,10,0.9,·,18,10
Cc1ccc(-n2nnnc2SCC(=O)Nc2nc(-c3ccc(F)cc3)cs2)cc1C,0.5,-53,0.7,7,52*,30
Cc1ccc(N2CCN(S(=O)(=O)N3CCCCC3)CC2)cc1Cl,·,-14,·,·,·,·
O=C1c2oc3ccccc3c(=O)c2C(c2ccccn2)N1Cc1ccccc1 (stereo not drawn),0.9,-17,1.1,26,9,-6
O=C1C2C(C(=O)N1CCc1ccccc1)C1C=CC2C12CC2 (stereo not drawn),0.7,7,0.1,0,29,92*
CN(CC(=O)Nc1c(Cl)cccc1Cl)C(=O)CCCN1C(=O)c2ccccc2C1=O,0.1,7,0.7,-10,86*,30
CCOC(=O)Cn1c(=O)oc2cc(S(=O)(=O)Nc3c(C)cc(C)cc3C)ccc21,0.8,·,0.7,-4,18,25
CC(C)c1cc(C(=O)N/N=C/c2ccco2)n[nH]1,·,5,·,·,·,·
CCOC(=O)c1c(NC(=O)CSc2nnc(-c3c[nH]c4ccccc34)n2CCOC)sc2c1CCCCC2,·,1,·,·,·,·
CSc1nnc([C@@H](NC(=O)OC(C)(C)C)C(C)C)o1,0.8,-4,0.6,-4,21,38
CC(C)CC(=O)N1CCN(S(=O)(=O)c2ccc3ccccc3c2)CC1,1.9,5,0,·,-92,96*
O=C(Cn1cc2c(n1)CCCC2)NCc1cccnc1,0.9,-22,0.9,·,14,11
Cc1c(C(=O)NCCc2ccc3c(c2)OCCO3)oc2ccccc12,0.2,-4,0.1,4,82*,86*
O=C(Cn1nc(-c2cccc(Cl)c2)ccc1=O)Nc1cccnc1,0.9,-42,0.9,·,11,14
SMILES,CYP2C9 act,E-sel TNF inh,CYP2C19 activ,F-actin modifier,CYP2C9 inh,CYP2C19 inh
Cc1ccc(-c2cc(-c3ccccc3Cl)[nH]n2)c(O)c1,0.8,·,0.8,-16,22,22
Cc1c(C)n(CC(O)CN2CCCCCC2)c2ccccc12 (stereo not drawn),1,-59,0.3,-16,4,72*
NC12CC3CC(C1)CC(O)(C3)C2,1,-9,1.1,-1,-4,-12
CN1CCN(CC(=O)Nc2cc(N3CCOCC3)ccc2[N+](=O)[O-])CC1,·,7,·,·,·,·
CCOC(=O)c1cnn(-c2ccccc2)c1-n1cccc1C(=O)C(=O)Nc1ccccc1,0.3,9,0.5,15,72*,46
Cc1ccc2c(c1)[C@@H]1CN(C)CC[C@@H]1N2S(=O)(=O)c1ccc(F)cc1,1,·,1,20,-2,-4
CC(=O)Nc1ccc(S(=O)(=O)NCCSCc2ccc(Cl)cc2Cl)cc1,0.2,-28,0.4,-10,81*,57*
CC(c1ccccc1)n1cc(C(=O)NCc2ccncc2)nn1 (stereo not drawn),0.2,9,0.7,2,81*,31
COc1ccc(OC)c(S(=O)(=O)NCc2csc(-c3ccccc3)n2)c1,0.6,7,0.4,-41,37,62*
CSc1nc(=O)n2cc(C)ccc2n1,·,64*,·,·,·,·
COc1cc2c(cc1OC)-c1nc3ccccc3c(=O)n1C(C)(C)C2,0.4,4,0.7,15,56*,26
COc1cc(/C=N/NC(=O)COc2ccccc2C)ccc1OC(=O)c1cccs1,0.7,-28,0.8,7,27,22
Cn1c(SCC(=O)NCc2ccccc2)nc2ccccc21,4.5*,·,0.6,6,-345,40
OC(Cn1ccnc1)c1ccc(Cl)cc1Cl (stereo not drawn),0.1,·,0,-10,95*,99*
CCn1c(SCC(=O)Nc2cccc(NC(=O)c3ccco3)c2)nnc1-c1cccs1,0.4,·,0.4,-18,65*,56*
C=C(C)CN(CC)c1nc(N)c2c(N)nc3c(c2c1C#N)CC(=O)N3C12CC3CC(CC(C3)C1)C2,0.1,11,0.6,-1,92*,42
COc1ccccc1-c1cc(-c2cc(Cl)ccc2O)n[nH]1,0.9,·,0.9,11,11,8
COc1ccc(-c2[nH]n(-c3ccc([N+](=O)[O-])cc3)c(=O)c2C=NCc2ccccc2)cc1,·,-4,·,·,·,·
COc1ccc(CNC(=O)Cn2c(=O)oc3ccccc32)cc1OC,1.1,-3,0.8,10,-9,19
CC1(c2ccccc2)NC(=O)N(CC(=O)Nc2ccc3c(c2)OCO3)C1=O (stereo not drawn),0.1,-6,0.7,13,87*,33
Cn1cc([N+](=O)[O-])c(C(=O)N/N=C/c2ccccc2)n1,0.9,-35,0.9,-27,11,13
Cn1cccc1Cc1nnc(SCC(=O)NCc2ccco2)n1CCc1ccccc1,0.6,·,0.4,9,44,58*
O=C(Nc1ccc(S(=O)(=O)NCCc2ccccc2)cc1)c1ccco1,0.1,23,0.4,-44,95*,59*
CCOC(=O)N1CCN(C(=O)c2ccc(OC)c(S(=O)(=O)N3CCOCC3)c2)CC1,·,-3,·,·,·,·
Cc1cc(C)cc(N2CCCn3c2nc2c3c(=O)n(CC(=O)OCc3ccccc3)c(=O)n2C)c1,1,·,0.8,13,2,16
